Screening results as filed in PubChem.
This is one part of a sample in which hits are shown more often than they occur.
Methyltransferases: Primary Screen for Target Class Profiling of Small Molecule Inhibitors of Methyltransferases. purified enzyme, MTase-Glo SAH luminescence; active compounds read low. 3.9% of 25,000 active. AID 1745853, 2022. calls only at 40 µM; call rule not given here
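Each enzyme was assayed with SAM and its substrate. SAH formation detected by MTase-Glo luminescence; single-point 40 uM screen[…].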
MTase-Glo ctr: inhibits MTase-Glo coupling enzymes without methyltransferase. MTase-Glo coupled enzymes, SAH conversion luminescence, no MTase. 6% of 180 active. AID 1745851. Potency, µM (series often up to 57.3 µM), for inactives: top-dose activity change, negative = inhibition, actives largely listed as inhibitors. shares compounds with Methyltransferases; active = well fitted inhibition curve with a large enough effect; also: potency is read from the fitted curve at half-maximal effect
* = called active by the depositor; [ ] = another dose, or the depositor's remark. % is scaled to controls: 0 for no effect and ±100 for the full control effect.

O=C(c1ccc(Cl)cc1)N1CC2(CCN(CC3CC3)CC2)Cc2ccccc21 was read as Methyltransferases active and MTase-Glo ctr -1.4%.
Screening COc1ccc(Cl)cc1NC(=O)Cn1nc2cc(C)nc(Nc3ccccc3)n2c1=O returned Methyltransferases inactive.
Screening CCCn1c(=O)c2ccccc2n2c(SCC(=O)Nc3cc(Cl)ccc3OC)nnc12 returned Methyltransferases inactive.
Cn1cc2c3c(cccc31)CN(C(=O)c1ccccc1F)CC2 was read as Methyltransferases active and MTase-Glo ctr -3.2%.
For O=C1COc2ccc(N3CCOCC3)nc2CN1Cc1ccc(F)cc1 the results were Methyltransferases inactive.
For CCC(C)NC(=O)c1ccc2c(=O)n(C(C)C)c3nn(Cc4c(F)cccc4Cl)c(=O)n3c2c1 (stereo not drawn) the results were Methyltransferases inactive.
For CN1CCN(C)c2cnc(-c3cnn(Cc4ccccc4)c3)cc2C1 the results were Methyltransferases active and MTase-Glo ctr 4.3%[85.7 µM].
For O=C(Nc1ccccc1F)C1CN(C2CCCCC2)C(=O)N1 (stereo not drawn) the results were Methyltransferases inactive.
COc1cccc(CNC(=O)c2c(C)noc2-c2ccccc2OC)c1 was read as Methyltransferases inactive.
O=C(CSc1nnc2n(CCc3ccccc3)c(=O)c3ccccc3n12)NC1CCCCC1 was read as Methyltransferases inactive.
CCc1nc(NC(=O)Cn2nc3c(cc2=O)CCCC3)sc1C was read as Methyltransferases inactive.
For O=C(c1ccncc1)N1CC(N(Cc2ccncc2)CC2CC2)C1 the results were Methyltransferases inactive.
Screening COc1cccc(-c2cccc(C(=O)N3C[C@H](CO)C[C@H](CN(C)C)C3)c2)c1 returned Methyltransferases active and MTase-Glo ctr -1.8%.
CC1(C(=O)NC2CCCCC2)Cc2ccccc2C(=O)N1CCc1ccccc1 (stereo not drawn) was read as Methyltransferases inactive.
CCOc1ccc(-c2cc3n(n2)CC(C)(C(=O)NCCC(C)C)N(Cc2ccc(OC)cc2)C3=O)cc1 (stereo not drawn) was read as Methyltransferases inactive.
Screening O=C(C1CCCC1)N1CC2(CCN(Cc3cccnc3)CC2)Cc2ccccc21 returned Methyltransferases inactive.
For CC(C)Cn1c(=O)c2ccc(C(=O)NC(C)C)cc2n2c(=O)n(Cc3ccccc3Cl)nc12 the results were Methyltransferases inactive.
`COc1ccc(OC)c(CN2C(=O)c3cc4ccccc4n3CC2(C)C(=O)NCc2ccccc2)c1` (stereo not drawn) gave Methyltransferases inactive.
`O=[S+]1([O-])NC2(CCN(Cc3ccc(F)cc3)CC2)CNc2ccccc21` gave Methyltransferases inactive.
`CC1(C(=O)NCc2ccc(F)cc2)Cn2cnc(C(=O)NCCCc3ccccc3)c2C(=O)N1C1CC1` (stereo not drawn) gave Methyltransferases inactive.
N#Cc1ccc(CN2CCC3(CNc4ccccc4[S+](=O)([O-])N3)C2)cc1 (stereo not drawn) was read as Methyltransferases inactive.
COC1CCCN(C(=O)c2cnc(Cc3c(Cl)cccc3Cl)[nH]c2=O)C1 (stereo not drawn) was read as Methyltransferases inactive.
CCOCCCNC(=O)c1cc2n(n1)CC(C)(C(=O)NC1CCCC1)N(C)C2=O (stereo not drawn) was read as Methyltransferases inactive.
`O=C(C1CCCN1[S+](=O)([O-])c1cccc(C(F)(F)F)c1)N1CCC(c2nc3ccncc3[nH]2)C1` (stereo not drawn) gave Methyltransferases inactive.
Screening Cn1c2c(c3ccccc31)C(C(=O)NCc1ccccc1)N(c1cccc(C(F)(F)F)c1)C(=O)CS2 (stereo not drawn) returned Methyltransferases inactive.
Screening c1ccc(CC2=NOC3(CCN(Cc4c[nH]c5ccccc45)CC3)C2)cc1 returned Methyltransferases inactive.
`Cc1cccc(-c2n[nH]n3c2nc(=O)c2ccc(C(=O)N4CCN(c5ccccc5)CC4)cc23)c1` gave Methyltransferases inactive.
CCc1ccccc1N1C(=O)CSc2c(c3ccccc3n2C)C1C(=O)NCc1ccc(F)cc1 (stereo not drawn) was read as Methyltransferases inactive.
For O=C(C1CCCN1C(=O)c1ccccc1Cl)N1CCC(c2nc3ccncc3[nH]2)CC1 (stereo not drawn) the results were Methyltransferases inactive.
O=C1COc2ccc(-c3cccc(O)c3)nc2CN1Cc1ccc(C(F)(F)F)cc1 was read as Methyltransferases active and MTase-Glo ctr 1.9%[85.7 µM].
CCc1cc2c(cc3n2CC(C)(C(=O)NC2CCC(C)CC2)N(C2CCCC2)C3=O)s1 (stereo not drawn) was read as Methyltransferases inactive.
`COC(=O)c1ccc2nc(C[C@@H]3C[C@@H](C(C)C)[C@H](CNC(=O)c4cccnc4)C=C3C)[nH]c2c1` gave Methyltransferases inactive.
